# Experimental data published in PubChem BioAssay.
# Assay: JC-1 mitochondrial signal, unstimulated myeloma cells – cell-based, JC-1 fluorescence, RPMI8226, 24 h, 100 nL compound, profiling panel (AID 1169)
# Conditions: JC-1 mitochondrial potential fluorescence, higher = more signal
# Note: test concentration not given here.
row,Compound,z-score
1,CN(C)C(=O)[C@]1(CCC(=O)OC(C)(C)C)N=C(c2ccc(OCCCO)cc2)O[C@@H]1c1ccccc1N=[N+]=[N-],-0.568
2,[N-]=[N+]=NCc1ccccc1C[C@]1(C(=O)NCCN2CCOCC2)N=C(c2ccc(OCCCO)cc2)O[C@H]1c1ccccc1N=[N+]=[N-],-1.02
3,O=C1O[C@H](c2ccccc2)[C@H](c2ccccc2)N2[C@H]1[C@@H](C(=O)Nc1nc3ccccc3s1)[C@]1(C(=O)Nc3ccccc31)[C@H]2c1ccc(O)cc1,-1.12

# Assay: JC-1 mitochondrial signal, unstimulated MM1S myeloma – cell-based, JC-1 fluorescence, 24 h, 100 nL compound, profiling panel (AID 1170)
# Conditions: MM1S mitochondrial potential, higher = more signal
row,Compound,z-score
1,CN1CCC(CCCO)=CC1c1ccc(CN2CCCC2)cc1 (stereo unspecified),0.00742
2,C=C[C@H](C)[C@@H](O)c1ccc(O)c2ccccc12,-1.29
3,COCCOC(=O)N1C(=O)[C@@]2(c3cc(C#CC4=CCCCC4)ccc31)[C@H](C(=O)N1CCc3cc(OC)c(OC)cc3C1)[C@H]1C(=O)O[C@H](c3ccccc3)[C@H](c3ccccc3)N1[C@@H]2c1ccccc1OCCO,-0.72
4,COC(=O)C1=CC(CCCO)=CC(C2CC2)N(Cc2sc3ccccc3c2Cl)C=C1C(=O)OC (stereo unspecified),0.00801
5,NC(=O)NCC#Cc1ccc2c(c1)[C@]1(C(=O)N2)[C@H](C(=O)N2CCCCCCC2)[C@H]2C(=O)O[C@H](c3ccccc3)[C@H](c3ccccc3)N2[C@@H]1c1ccc(OCCO)cc1,-0.781
6,COc1ccccc1CN1C(=O)c2ccccc2[C@@H](C(=O)NCCN2CCOCC2)[C@@H]1c1ccc(CO)cc1,-0.691
7,O=c1cccc(C=Cc2ccccc2)o1,-0.969
8,C=C[C@@H](COC(C)=O)N(Cc1ccc([N+](=O)[O-])cc1)S(=O)(=O)c1ccc(Br)cc1,0.198
9,CC(C)C(=C=CC[C@@H](O)c1ccccc1OCCO)C[C@@H](O)c1ccccn1,-0.0458
10,CCCCC=C[C@@H](NC(=O)c1ccc(C(=O)OC)cc1)c1ccccc1,-1.38
11,O=c1oc(-c2ccccc2)nc2cc(Br)ccc12,0.873
12,C=CC(COC(C)=O)NS(=O)(=O)c1ccc(Br)cc1 (stereo unspecified),0.654
13,CS(=O)(=O)CCOC(=O)C1=CC(CCCO)=CC(c2cccs2)N(Cc2cc3c(cc2Br)OCO3)C=C1C(=O)OCCS(C)(=O)=O (stereo unspecified),-0.579
14,CCC[C@@H]1C=C(C(=O)O)[C@H](c2ccc(C)cc2)N1S(=O)(=O)c1ccc(C)cc1,-0.166
15,CC(C)NC(=O)[C@@H]1c2ccccc2C(=O)N(Cc2ccccc2)[C@H]1c1ccc(CO)cc1,-0.0636
16,Cc1ccc(S[C@]2(C(=O)NCc3ccccc3)CC(=O)N(Cc3ccccc3)[C@@H]2c2ccc(CO)cc2)cc1,-0.172
17,COC(=O)c1ccc(C(O)C2C=CC3C(=O)N(C)C(=O)C3N2NC(=O)OC(C)(C)C)o1 (stereo unspecified),0.395
18,COc1ccc(C(=O)Nc2cccc(CN3C(=O)[C@]4(O[C@H](CC(=O)N5CCC[C@H]5CO)[C@@H]([Si](C)(C)c5ccc(OC)cc5)[C@@H]4C)c4ccccc43)c2)cc1,-1.64
19,CC(C)Cc1ccc(CN2CC[C@@H](NS(=O)(=O)c3ccccc3)C2)cc1,-2.29
20,C=CCC(OC(C)=O)[C@@H]1[C@@H](N(Cc2cccc3ccccc23)C(=O)c2cccc3ccccc23)c2cc(OCCCO)ccc2N1C(=O)c1ccc2ccccc2n1 (stereo partly specified),0.248
21,COCCOC(=O)N1C(=O)[C@@]2(c3cc(C#CCNC(N)=O)ccc31)[C@H](c1ccc(OCCO)cc1)N1[C@H](c3ccccc3)[C@H](c3ccccc3)OC(=O)[C@H]1[C@@H]2C(=O)N1CCc2cc(OC)c(OC)cc2C1,-1.32
22,O=C1C=CC(=O)[C@@H]2CC(COc3ccccc3)=C3[C@@H](CCc4ccccc4)OB(O)C[C@@H]3[C@H]12,-2.46
23,[N-]=[N+]=NCc1ccccc1[C@@H]1OC(c2ccc(OCCCO)cc2)=N[C@]1(Cc1ccccc1N=[N+]=[N-])C(=O)NCc1ccccc1,-1.37
24,NCCCCCCNC(=O)[C@H]1C[C@H]2C(=O)NCC(=O)N2[C@H]1c1cccc(OCCO)c1,0.535
25,CCCCCN1CC=CC23O[C@@H]4/C=C\CCC(C)OC(=O)C4[C@H]2C(=O)N(CCCCCO)[C@@H]3C1=O (stereo partly specified),-0.617
26,O=C(NCc1ccccc1)[C@]1(CCS(=O)(=O)c2ccccc2)N=C(c2ccc(OCCCO)cc2)O[C@@H]1c1ccccc1,-1.75
27,C=CC(=C)C1=CCO[C@@H]1[C@H]1CCCN1S(=O)(=O)c1ccccc1[N+](=O)[O-],-0.233
28,COc1ccc(C(=O)Nc2cccc(CN3C(=O)[C@@]4(O[C@@H](CCn5cc(CCO)nn5)[C@H]([Si](C)(C)c5ccc(OC)cc5)[C@H]4C)c4ccccc43)c2)cc1,-2.3
